Source: PubChem BioAssay (National Center for Advancing Translational Sciences (NCATS))
Pf Dd2 growth – inhibitors of Plasmodium falciparum Dd2 growth. actives 4.3% (n = 120,000). P. falciparum Dd2 growth, SYBR Green, 72 h. Potency, µM (highest dose often 28.9 µM), for inactives: top-dose activity, negative = inhibition, usual class: inhibitors; active means well fitted inhibition curve with a large enough effect;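 further: plate controls were DMSO vehicle for no effect and reference drug for full effect; nearly all actives have a fitted effect of over 65% in size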
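Readout: SYBR Green fluorescence, 485 nm excitation, 535 nm emission, after ~16 h lysis at 37C. Before that, Dd2-infected red cells (2.5% hematocrit) grew 72 h with compound, 29 uM top final concentration.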
Numbers without * were called inactive; i = inactive; [ ] = dose if it differs, or a comment. This excerpt belongs to a sample that is enriched for hits. Potency means the concentration at half of the fitted maximal effect.

SMILES | Pf Dd2 growth
Cc1ccc(NC(=O)Cn2nc3c(cc2=O)CCCCC3)c(C)c1 | -4.0%
O=C1[C@@H]2C[C@@H](CN2Cc2ccc(C(F)(F)F)cc2)Oc2ccccc2N1Cc1cccnc1 | i
O=C(c1ccco1)N1CCC2(CCN(CCCn3cccn3)CC2)C(CO)C1 (configuration not stated) | -4.3%
Cc1cccn2c(=O)cc(COc3cccc(NC(=O)Nc4cccc(Cl)c4)c3)nc12 | i
CC(C)c1nnc(C2CN(C(=O)c3ccc(OC(F)(F)F)cc3)CC23CCOCC3)o1 (configuration not stated) | i
CN(C)C(=O)c1nc(-c2cccc(F)c2)c2cnccn12 | i
O=C(CC1N=C2c3ccccc3N=C(SCc3ccc(F)cc3)N2C1=O)NCCc1ccccc1 (configuration not stated) | -18.2%
O=C1CCN(Cc2ccncc2)CCCC(c2nc(-c3cnccn3)no2)CCN1 (configuration not stated) | i
NCCc1cccc(CN2CCC(Oc3cccc(F)c3)CC2)c1 | 10µM*
COc1cccc(CC(=O)NCC(=O)N2CCCCCCNC(=O)CC2c2ccccc2)c1 (configuration not stated) | -29.4%
O=C1CCN(S(=O)(=O)c2cccc(F)c2)CCCC(CO)CCN1 (configuration not stated) | 10.0%
COc1ccc(CNC(=O)C(C)C2CCOCC2)c(OC)c1 (configuration not stated) | 10.8%
O=C(N[C@H]1C[C@H]2C(=O)NC[C@@H](CCC(=O)N3CCCCC3)N2C1)c1ccc(F)c(Cl)c1 | -5.2%
Cc1ccc(-c2ncc3c(n2)OCCN(Cc2ccc(F)cc2F)C3=O)cc1 | i
CCCC1CN(C(=O)OC(C)(C)C)C(C)CN1 (configuration not stated) | -26.7%[44.1 µM]
CCCn1cnc2c1CN(S(C)(=O)=O)[C@H](C(=O)OC)C2 | 6.7%[44.1 µM]
Cc1cccc(S(=O)(=O)c2cn(Cc3ccccc3)c3cc(N4CCC(C)CC4)c(F)cc3c2=O)c1 | 10µM*
Cc1cccc(-n2ccnc2SCC(=O)Nc2ccc(F)cc2F)c1C | 3.5%
COc1ccc(CN2C(=O)[C@@H]3C[C@@H](O)CN3C3(CN(C4CCN(C(C)=O)CC4)C3)C2=O)cc1 | -8.6%
Cc1ncsc1CN1CCCCCCNC(=O)[C@@H]2CCC[C@@H]21 | -1.7%
CCc1nncn1C1CCN(S(=O)(=O)c2cc(Cl)ccc2OC)CC1 | i
O=C(c1ccc(OC2CCN(C(=O)c3cccc(F)c3)CC2)nc1)N1CCOCC1 | 20.9%
CCCNC(=O)N1CCCCC1c1noc(COc2ccc(C)cc2)n1 (configuration not stated) | -19.2%
CC(C)(C)CN1CCNC(=O)C1CC(=O)O (configuration not stated) | 0.5%
COc1ccc(OC2CN(C(=O)c3ccccc3F)C2)cc1 | 13.7%
SMILES | Pf Dd2 growth
Cc1csc(S(=O)(=O)N2CCOC(CCc3ccccc3)C2)c1 (configuration not stated) | -22.3%
COc1ccc(-c2cc3c(cn2)CN(Cc2ccccc2)CCN3)cc1OC | 11.2µM*
O=C(c1cccnn1)N1C[C@@H](COCC2CC2)[C@H](c2ccncc2)C1 | 12.6%
CCOc1ccc(CN2C(=O)c3ccccc3Sc3ccc(C(=O)NCc4ccco4)cc32)cc1 | 5.01µM*
O=C(N[C@@H]1CN(Cc2ccc(F)cc2Cl)C[C@H]1CO)C1CC1 | -5.4%
CCCc1nn(-c2cccc(C)c2)c(=O)n1CC(=O)NCC1(O)CCCCC1 | -2.7%
c1ccc(-c2ccc(CN3CCOC[C@H](Oc4cnccn4)C3)cc2)cc1 | 5.62µM*
CC(C)(C)c1ccc(C(=O)N2CCN(CCc3ccccn3)CC2)cc1 | 17.4%
CCC(=O)N(C1CCOCC1)C1CCN(S(=O)(=O)c2cn(C)cn2)CC1 | -17.8%
CC(C)(C)OC(=O)N1CCC(c2c(C(=O)N3CCCCC3)cnn2-c2cccc(F)c2)CC1 | -5.2%
O=C(O)c1ccc2c(c1)CC(=O)N2Cc1ccc(F)cc1 | i
CCN1CCC(CCNC(=O)C2CCN(C(=O)N3CC4CC(C3)[C@H]3CCCC(=O)N3C4)CC2)CC1 (some centres not stated) | i
COCCOC1CN(C2CCN(C(=O)NC(C)C)CC2)C12CCCCC2 (configuration not stated) | i
COCCN1C(=O)[C@H]2CN(Cc3ccccc3OC(F)(F)F)C[C@H]2C1=O | 49.8%
OCC1(CCCc2ccccc2)CCN(Cc2cccn2-c2nccs2)CC1 | 10µM*
Cc1ncc(C(=O)NCc2ccc3[nH]c(-c4ccccc4F)c(C)c3c2)c(C)n1 | 2.6%
O=C(COc1ccc(F)cc1)Nc1cccc(-c2nnc3n2CCCC3)c1 | 8.91µM*
Cc1ccc(CN2C(=O)c3ccccc3Sc3ccc(C(=O)OCc4ccco4)cc32)cc1 | -15.8%
OCC1(Cc2ccccc2)CCN(Cc2ccccc2-c2ccco2)CC1 | 8.91µM*
COc1ccccc1NC(=O)c1c(OC)cc(=O)n2c1CCCC2 | 7.6%
Cc1cn2nc(C(=O)NCc3ccc(Cl)cc3)cc2c(=O)[nH]1 | 3.5%
C[S+](=O)([O-])N1CC2(CCCN2CC2CCCCC2)Cc2ccccc21 (configuration not stated) | 8.91µM*
Cn1cc(S(=O)(=O)N2CCCC2)cc1C(=O)Nc1ccc(F)cc1F | -3.4%
CCN(CC)Cc1cnc2c(C(=O)N3CCC(C(N)=O)CC3)cnn2c1 | -9.3%
COc1ccc(CNc2ncnc3c2CN(C2CCCNC2)C(=O)CN3C)cc1 (configuration not stated) | -0.3%
SMILES | Pf Dd2 growth
COc1ccc(C(=O)Nc2nc3ccccc3n2CCOc2ccc(Cl)cc2)cc1 | 11.2µM*
C#CCNC(=O)c1nc(-c2cccc(C(F)(F)F)c2)c2cnccn12 | 3.55µM*
O=C(COc1ccc(Cl)cc1)N1CCC(Cc2nc(-c3ccccc3)no2)CC1 | i
CC(=O)N1CCc2c(sc3c2c(=O)n(CCc2ccccc2)c(=O)n3Cc2ccccc2C)C1 | 7.94µM*
CCOC(=O)c1c(C)oc2nc(C)nc(Nc3cccc(OC)c3)c12 | -8.7%
COc1cccc(NS(=O)(=O)c2ccc3c(c2)[C@H]2C=CC[C@H]2[C@@H](c2ccccc2Cl)N3)c1 | 10µM*
CC1CCCN(c2ncnc3c2CN(c2ccccc2F)C(=O)CN3C)C1 (configuration not stated) | -11.2%
Cc1ccc(-n2c(=O)c3ccc(C(=O)NCc4ccccc4Cl)cc3n(CC(N)=O)c2=O)cc1 | 22.5%
CN(C)c1ccc(NC(=O)Cn2cccc2-c2nc(-c3ccc4c(c3)OCO4)no2)cc1 | 6.8%
CCc1ccccc1N(C)C(=O)Nc1cn(CC(C)C)c(=O)c2ccccc12 | 8.91µM*
